Test [1] can be described thus: BSK_LPS_PGE2: BioMAP Diversity Plus: LPS Assay for Prostaglandin E2 (PGE2) Biomarker Activity (AID 2283082). The following applies: primary human HUVEC with PBMC; actives raise or lower the signal. Summed up: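 PGE2 release measured by ELISA in an LPS-activated co-culture of human umbilical vein endothelial cells and peripheral blood mononuclear cells, read at 24 h post-dosing. DMSO served as baseline for bidirectional curve fitting.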

Read-out in test [2]: Macrophage colony-stimulating factor (MCSF), CSF1 (gene 1435)
The experiment in a line: BSK_LPS_MCSF: BioMAP Diversity Plus: LPS Assay for Macrophage colony-stimulating factor (MCSF) Biomarker Activity (AID 2283083). Conditions: primary human HUVEC with PBMC; actives raise or lower the signal. The procedure, abridged:
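Human umbilical vein endothelial cells co-cultured with peripheral blood mononuclear cells were exposed to compound for 24 h. M-CSF levels were measured by ELISA, and bidirectional curve fitting used DMSO as the negative control and baseline.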

Read-out in test [3]: Tissue Factor, F3 (gene 2152)
The experiment in a line: BSK_LPS_TissueFactor: BioMAP Diversity Plus: LPS Assay for Tissue Factor Biomarker Activity (AID 2283084). Conditions: primary human HUVEC with PBMC; actives raise or lower the signal. Summed up:
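Human umbilical vein endothelial cells co-cultured with peripheral blood mononuclear cells were dosed and stimulated with LPS. Cell-surface CD142 was quantified by ELISA at 24 h. Activity was fitted bidirectionally against DMSO baseline.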

Read-out in test [4]: Tumor necrosis factor (Homo sapiens) (UniProt P01375)
The experiment in a line: BSK_LPS_TNFa: BioMAP Diversity Plus: LPS Assay for Tumour Necrosis Factor alpha (TNFa) Biomarker Activity (AID 2283085).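 As to AC50: TNFa protein level quantified by ELISA in the co-culture.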 Conditions: primary human HUVEC with PBMC; actives raise or lower the signal. The procedure, abridged: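 TNFa was quantified by ELISA in LPS-activated co-cultures of human endothelial cells and PBMC, 24 h post-dosing. Both increases and decreases versus DMSO were fitted.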

Read-out in test [5]: Vascular cell adhesion molecule 1 (VCAM1), VCAM1 (gene 7412)
The test is described as follows: BSK_LPS_VCAM1: BioMAP Diversity Plus: LPS Assay for Vascular cell adhesion molecule 1 (VCAM1) Biomarker Activity (AID 2283086). Conditions: primary human HUVEC with PBMC; actives raise or lower the signal. The procedure, abridged: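 VCAM-1 quantified by ELISA in an LPS-activated co-culture of human endothelial cells and peripheral blood mononuclear cells, read 24 h post-treatment. Fitted in both directions versus DMSO; parallel SRB staining flags overt cytotoxicity.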

Read-out in a further test: CD38, CD38 (gene 952)
The test is described as follows: BSK_SAg_CD38: BioMAP Diversity Plus: SAg Assay for CD38 Biomarker Activity (AID 2283087). Conditions: primary human HUVEC with PBMC; actives raise or lower the signal. Summed up: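 CD38 quantified by ELISA (fluorescence) in a superantigen-activated endothelial cell–PBMC co-culture at 24 h post-dose. Activity fitted in both directions relative to DMSO; parallel SRB and Alamar Blue cytotoxicity read-outs.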

Read-out in the next test: CD40, CD40 (gene 958)
The experiment in a line: BSK_SAg_CD40: BioMAP Diversity Plus: SAg Assay for CD40 Biomarker Activity (AID 2283088). The following applies: primary human HUVEC with PBMC; actives raise or lower the signal. The procedure, abridged: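 Human umbilical vein endothelial cells co-cultured with PBMC; CD40 levels measured by ELISA with fluorescence read-out 24 h after chemical dosing. Gain or loss of signal fitted bidirectionally against DMSO baseline.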

Read-out in a further test: CD69, CD69 (gene 969)
The test is described as follows: BSK_SAg_CD69: BioMAP Diversity Plus: SAg Assay for CD69 Biomarker Activity (AID 2283089).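 As to AC50: cell surface CD69 protein quantified by ELISA with fluorescence detection.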 The following applies: primary human HUVEC with PBMC; actives raise or lower the signal. Summed up: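 ELISA, fluorescence read-out: CD69 on human umbilical vein endothelial cell + PBMC co-culture, 24 h post-dosing. Gain or loss of signal fitted bidirectionally against DMSO baseline.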

Read-out in test [6]: Monocyte Chemoattractant Protein-1 (MCP1), CCL2 (gene 6347)
The experiment in a line: BSK_SAg_MCP1: BioMAP Diversity Plus: SAg Assay for Monocyte Chemoattractant Protein-1 (MCP1) Biomarker Activity (AID 2283090). The following applies: primary human HUVEC with PBMC; actives raise or lower the signal. The procedure, abridged: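 Values derive from bidirectional fitting of ELISA-measured MCP1 against DMSO controls. Readings were taken 24 h after dosing human vascular endothelial cells co-cultured with peripheral blood mononuclear cells under superantigen stimulation.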

Read-out in test [7]: E-selectin (Homo sapiens) (UniProt P16581)
The experiment in a line: BSK_SAg_Eselectin: BioMAP Diversity Plus: SAg Assay for Eselectin Biomarker Activity (AID 2283091). Conditions: primary human HUVEC with PBMC; actives raise or lower the signal. Summed up: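 HUVEC co-cultured with PBMC, compound dosed then read at 24 h; E-selectin measured by ELISA. Activity fitted bidirectionally against DMSO as negative control and baseline.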

Read-out in test [8]: Monokine induced gamma interferon (MIG), CXCL9 (gene 4283)
The experiment in a line: BSK_SAg_MIG: BioMAP Diversity Plus: SAg Assay for Monokine induced gamma interferon (MIG) Biomarker Activity (AID 2283092). The following applies: primary human HUVEC with PBMC; actives raise or lower the signal. The procedure, abridged: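 ELISA readout of MIG/CXCL9; primary human umbilical vein endothelial cells co-cultured with peripheral blood mononuclear cells; 24 h post-dose; gain/loss fit vs DMSO baseline.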

Test [9] is described as follows: BSK_SAg_PBMCCytotoxicity: PBMC Cytotoxicity Assessment in the BioMAP Diversity Plus: SAg Assay (AID 2283093).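 Also: PBMC viability measured as Alamar Blue reduction fluorescence at 546/580 nm; fitted both ways against DMSO so a hit may be loss or gain of signal.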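 As to AC50: PBMC superantigen activated with SEB plus TSST-1 one hour after compound addition.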 The following applies: primary human HUVEC with PBMC. Summed up:
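Alamar Blue reduction (6 h, 546/580 nm) reports PBMC cytotoxicity after 90 h superantigen activation (SEB, TSST-1; 20 ng/mL final each) with 1 h compound pre-treatment. Gain or loss of signal fitted versus DMSO.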

Read-out in test [10]: Interleukin-8 (IL8), CXCL8 (gene 3576)
The test is described as follows: BSK_SAg_IL8: BioMAP Diversity Plus: SAg Assay for Interleukin-8 (IL8) Biomarker Activity (AID 2283094). The following applies: primary human HUVEC with PBMC; actives raise or lower the signal. The procedure, abridged: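 ELISA readout of IL-8 from a superantigen-activated endothelial/PBMC primary human co-culture, taken 24 h post-dosing and fitted in both directions against DMSO; parallel SRB total-protein staining flags overt cytotoxicity.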

The nature of test [11]: BSK_SAg_Proliferation: Cell Proliferation Assessment in the BioMAP Diversity Plus: SAg Assay (AID 2283095).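 Also: relative cell number as total protein by SRB absorbance in sub-confluent culture.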 Conditions: primary human HUVEC with PBMC. The procedure, abridged:
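Relative cell number in the endothelial cell/PBMC co-culture was quantified at 96 h by SRB staining (0.1% SRB, 10% TCA fixation, read at 560 nm). Curves were fitted in both directions relative to DMSO baseline.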

Test [12] in a line: BSK_SAg_SRB: Viability Assessment in the BioMAP Diversity Plus: SAg Assay (AID 2283096).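 Also: cells read one day after compound addition; hits may be either gain or loss of signal compared with DMSO.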 The following applies: primary human HUVEC with PBMC. The procedure, abridged: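 This overt-cytotoxicity endpoint quantifies protein in human endothelial/PBMC co-cultures at 24 h using SRB absorbance (560 nm) after trichloroacetic acid fixation. Values reflect signal change from the DMSO negative control, fitted bidirectionally.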

Active and inactive are the calls of the source. The calls were made as follows: active = hit-call score of the fitted dose curve at least 0.9, where 1 is the maximum; inactive = score below 0.9.

Tumor necrosis factor (Homo sapiens), sequence (P01375 whole entry, looked up): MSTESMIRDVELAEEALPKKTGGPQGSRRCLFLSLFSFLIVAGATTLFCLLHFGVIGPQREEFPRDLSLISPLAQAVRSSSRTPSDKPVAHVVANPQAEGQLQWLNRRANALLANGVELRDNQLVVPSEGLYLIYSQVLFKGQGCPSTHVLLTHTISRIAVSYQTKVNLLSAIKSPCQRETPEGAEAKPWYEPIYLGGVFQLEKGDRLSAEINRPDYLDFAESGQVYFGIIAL
E-selectin (Homo sapiens), sequence (P16581 whole entry, looked up): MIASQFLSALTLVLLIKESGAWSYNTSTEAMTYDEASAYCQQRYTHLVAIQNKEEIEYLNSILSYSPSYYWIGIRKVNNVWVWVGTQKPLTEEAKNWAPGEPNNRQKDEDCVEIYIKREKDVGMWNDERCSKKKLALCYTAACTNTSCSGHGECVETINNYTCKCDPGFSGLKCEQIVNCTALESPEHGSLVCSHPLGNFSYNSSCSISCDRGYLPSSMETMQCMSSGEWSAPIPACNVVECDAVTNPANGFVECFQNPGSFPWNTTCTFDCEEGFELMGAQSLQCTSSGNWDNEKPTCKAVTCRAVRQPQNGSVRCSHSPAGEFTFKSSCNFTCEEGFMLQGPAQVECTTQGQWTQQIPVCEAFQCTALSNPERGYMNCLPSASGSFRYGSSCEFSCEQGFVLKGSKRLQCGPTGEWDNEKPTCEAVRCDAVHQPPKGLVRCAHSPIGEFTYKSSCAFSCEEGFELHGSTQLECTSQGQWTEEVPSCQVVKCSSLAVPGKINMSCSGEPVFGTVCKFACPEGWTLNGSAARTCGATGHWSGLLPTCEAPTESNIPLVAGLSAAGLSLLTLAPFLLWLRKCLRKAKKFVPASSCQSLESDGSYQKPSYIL

On to `CCOC(=O)CC(CC(=O)OCC)(OC(C)=O)C(=O)OCC`, for which the outcome is “inactive” in [1]; “inactive” in [2]; “inactive” in test [3]; “inactive” in test [4]; “inactive” in [5]; “inactive” in the test with CD38, CD38 (gene 952). In addition, the outcome was “inactive” in the test with CD40, CD40 (gene 958); “inactive” with CD69, CD69 (gene 969); “inactive” in test [6]; “inactive” in test [7]; “inactive” in test [8]; “inactive” in [9]. Also, the result in [10], in test [11] and in [12] was inactive.
For the compound `COC(=O)c1ccccc1O`, the outcome is “inactive” in test [1]; “inactive” in test [2]; “inactive” in test [3]; “inactive” in test [4]; “inactive” in [5]; “inactive” in the test with CD38, CD38 (gene 952). Further, the outcome in the test with CD40, CD40 (gene 958) is “inactive”; with CD69, CD69 (gene 969) it was “inactive”; in test [6], “inactive”; in [7], “inactive”; in test [8], “inactive”; in test [9], “inactive”. Besides, the outcome in test [10], in test [11] and in test [12] was inactive.
As to `CC[C@H]1CC[C@H](NCc2cc3c(cc2OC)[C@H]2C[C@H]2C(=O)N3C)[C@H](c2ccccc2)N1`, the outcome in [1] was “inactive”; in [2], “inactive”; in test [3], “inactive”; in test [4], “inactive”; in [5], “inactive”; with CD38, CD38 (gene 952), “inactive”. For the same compound, the outcome in the test with CD40, CD40 (gene 958) was “inactive”; in the test with CD69, CD69 (gene 969) it was “inactive”; in test [6], “inactive”; in test [7], “inactive”; in test [8], “inactive”; in test [9], “inactive”. Moreover, the result in test [10], in [11] and in test [12] was inactive.
On to `C=CC(=C)CCC=C(C)C`, for which the outcome in [1] was “inactive”; in [2] it was “inactive”; in test [3], “inactive”; in [4], “inactive”; in test [5] it was “inactive”; in the test with CD38, CD38 (gene 952), “inactive”. Further, the outcome was “inactive” with CD40, CD40 (gene 958); “inactive” with CD69, CD69 (gene 969); “inactive” in test [6]; “inactive” in test [7]; “inactive” in test [8]; “inactive” in test [9]. The outcome in test [10], in test [11] and in [12] was inactive.
`Cc1ccc(S(=O)(=O)O)cc1C`: the outcome in [1] is “inactive”; in test [2], “inactive”; in test [3] it was “inactive”; in [4], “inactive”; in [5], “inactive”; with CD38, CD38 (gene 952), “inactive”. The outcome is “inactive” with CD40, CD40 (gene 958); “inactive” with CD69, CD69 (gene 969); “inactive” in test [6]; “inactive” in [7]; “inactive” in test [8]; “inactive” in test [9]. The result in [10], in test [11] and in test [12] was inactive.
On to `CC(C)CC(C)(O)C#CC(C)(O)CC(C)C` (stereo not given), for which the outcome is “inactive” in test [1]; “inactive” in test [2]; “inactive” in [3]; “inactive” in test [4]; “inactive” in test [5]; “inactive” with CD38, CD38 (gene 952). For the same compound, the outcome was “inactive” with CD40, CD40 (gene 958); “inactive” with CD69, CD69 (gene 969); “inactive” in test [6]; “inactive” in test [7]; “inactive” in [8]; “inactive” in test [9]. In addition, the result in test [10], in test [11] and in test [12] was inactive.
With `CCCCCCCCCCCCCCCO`, the result in [1], in test [3] and in test [8] was inactive. The AC50 (as a rule, the concentration at which the activity in the assay is half-maximal) is 31 µM (active) in [2]; 3.97 µM (active) in test [4]; 32.4 µM (active) in [5]; 32.6 µM (active) with CD38, CD38 (gene 952); 37.3 µM (active) in the test with CD40, CD40 (gene 958); 31.7 µM (active) with CD69, CD69 (gene 969). In addition, the concentration at half-maximal activity (AC50) in [6] was 33.3 µM (active); in test [7], 33.5 µM (active); in test [9], 30.7 µM (active); in [10] it was 28.6 µM (active); in test [11], 29.5 µM (active); in [12], 34.6 µM (active).
Turning to `CNCc1ccc(NC(=O)c2c[nH]c3c2C(=O)CCC3)cc1`, the outcome in [1] is “inactive”; in test [2], “inactive”; in test [3], “inactive”; in test [4], “inactive”; in test [5] it was “inactive”; with CD38, CD38 (gene 952) it was “inactive”. Besides, the outcome was “inactive” with CD40, CD40 (gene 958); “inactive” in the test with CD69, CD69 (gene 969); “inactive” in test [6]; “inactive” in test [7]; “inactive” in test [8]; “inactive” in test [9]. In addition, the result in [10], in test [11] and in [12] was inactive.

(Values after PubChem BioAssay (EPA / NIEHS).)
